# According to PubChem BioAssay (NCI):
# This is part of a sample that, as a whole, favours compounds with a hit. Of some 83,000 tested, about 20% had one in any assay.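 Single-concentration screen, 48 h exposure, 96-well plates. Endpoint: percent growth. Below 10 = active.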 A number with no mark means an inactive call. Calls of active or inactive are those of the source.
# System: NCI-H522 lung
# Test: NCI-60 one-dose screen, 48 h (100 = growth as untreated, 0 = no growth, -100 = all killed)
# Conditions: 10 µM
row,Structure (SMILES),growth
1,COc1cc2cc(C(=O)N3C[C@@H](CCl)c4c3cc(OC(=O)N3CCN(C)[C@@H]5CSSC[C@H]53)c3ccccc43)[nH]c2c(OC)c1OC,-68% (active)
2,CC1=C(CCC=O)C2=C(C)C3(CC3)[C@@](C)(O)C(=O)C2=C1,-90% (active)
3,COC(=O)C[C@](O)(CCC(C)C)C(=O)O[C@@H]1C(OC)=C[C@]23CCCN2CCc2cc4c(cc2[C@H]13)OCO4,-80.7% (active)
4,O=C(/C=C/c1ccc(Cl)cc1)c1nc2ccccc2n1Cc1ccc(F)cc1,34.9%
5,CC[C@]12C=CCN3CC[C@@]4(c5ccc(OC)cc5N(C)[C@H]4[C@@](O)(C(=O)OC)[C@@H]1OC(=O)CCC[P+](C1CCCCC1)(C1CCCCC1)C1CCCCC1)[C@@H]32,-82.2% (active)
6,CC1=C2C(=C[C@@](C)(COP(=O)(Oc3ccccc3)Oc3ccccc3)[C@@H]2O)C(=O)[C@@](C)(O)C12CC2,-93.4% (active)
7,CC(=O)Oc1ccccc1C(=O)NC([Se])=NC1CCCCC1,-95.7% (active)
8,CCOP(=O)(CC(F)(F)C(F)(F)F)OCC,-77.3% (active)
9,CC(C)C[C@H](NC(=O)CNC(=O)C[C@H]1O[C@@H]2OC3(C)CC[C@H]4[C@H](C)CC[C@@H]([C@H]1C)[C@@]24OO3)B(O)O,-73.8% (active)
10,C[C@H]1[C@@H](Oc2ccc(-c3cn(-c4ccnc5cc(Cl)ccc45)nn3)cc2)O[C@@H]2OC3(C)CC[C@H]4[C@H](C)CC[C@@H]1[C@@]24OO3,2.18% (active)
11,C[C@H]1[C@H](OC(=O)CCC(=O)N(CCCc2cn(-c3ccc([N+](=O)[O-])cc3)nn2)CCNc2ccnc3cc(Cl)ccc23)O[C@@H]2OC3(C)CC[C@H]4[C@H](C)CC[C@@H]1[C@@]24OO3,5.13% (active)
12,COc1cc2cc(C(=O)N3C[C@@H](CCl)c4c3cc(OC(=O)N3CCN(C)[C@@H]5CSSC[C@@H]53)c3ccccc43)[nH]c2c(OC)c1OC,-55.8% (active)
13,COc1cc2cc(C(=O)N3C[C@@H](CCl)c4c3cc(OC(=O)N3CCN(C(=O)CCC(=O)N5CCN(C)CC5)[C@@H]5CSSC[C@@H]53)c3ccccc43)[nH]c2c(OC)c1OC,-82.7% (active)
14,COC(=O)c1ccc(-n2cc(CCCN(CCNc3ccnc4cc(Cl)ccc34)C(=O)CCC(=O)O[C@@H]3O[C@@H]4OC5(C)CC[C@H]6[C@H](C)CC[C@@H]([C@H]3C)[C@@]46OO5)nn2)cc1,7.38% (active)
15,O=C([Se]C1C=CCCC1)c1ccc(C(=O)[Se]C2C=CCCC2)s1 (stereo not given),-92.8% (active)
16,O=C(/C=C/c1cccc(Br)c1)c1nc2ccccc2n1Cc1ccc(F)cc1,59.4%
17,CC[C@]12C=CCN3CC[C@@]4(c5ccc(OC)cc5N(C)[C@H]4[C@@](O)(C(=O)OC)[C@@H]1OC(=O)CCC[P+](c1ccc(C)cc1)(c1ccc(C)cc1)c1ccc(C)cc1)[C@@H]32,-86.3% (active)
18,O=C(NC([Se])=NC1CCCCC1)c1ccccc1,-30.9% (active)
19,O=C(/C=C/c1ccc(F)cc1)c1nc2ccccc2n1Cc1ccc(F)cc1,44.1%
20,O=C(/C=C/c1ccccc1)c1nc2ccccc2n1Cc1ccc(Br)cc1,-73.8% (active)
21,C=CC[Se]C(=O)c1cncc(C(=O)[Se]CC=C)c1,-89.5% (active)
22,COc1ccc(OC)c(/C=C/C(=O)c2nc3ccccc3n2Cc2ccc(F)cc2)c1,-52.4% (active)
23,O=C(/C=C/c1ccc(F)cc1)c1nc2ccccc2n1Cc1ccc(Br)cc1,-64% (active)
24,CC[C@]12C=CCN3CC[C@@]4(c5ccc(OC)cc5N(C)[C@H]4[C@@](O)(C(=O)OC)[C@@H]1OC(=O)CCCC[P+](c1ccc(C)cc1)(c1ccc(C)cc1)c1ccc(C)cc1)[C@@H]32,-82.7% (active)
25,CC(C)N=C([Se])NC(=O)c1cccs1,41.1%
26,CC1=C(CCC=NNC(N)=O)C2=C(C)C3(CC3)[C@@](C)(O)C(=O)C2=C1,-90.4% (active)
27,Cc1ccc2[nH]c(=S)n(-c3ccc(F)cc3)c(=O)c2c1,97.9%
28,C#CC[Se]C(=O)c1ccc2n[se]nc2c1,51.9%
29,CC1=C(COCCOC(=O)c2ccc(S(=O)(=O)F)cc2)C2=C(C)C3(CC3)[C@@](C)(O)C(=O)C2=C1,-72.2% (active)
30,CC12CCC3(CCC(=O)NCCCNc4ccnc5cc(Cl)ccc45)[C@@](C)(OO[C@]3(C)O1)O2,-50.4% (active)
